Substitutions are numbered along the chain they refer to.

Holding throughout (assay): PBM; 200 nM protein, PBS
What all share (conditions): dsDNA, one strand shown

In assay [1] the target is T1, NKX2-4 (Homo sapiens, UniProt Q9H2Z4 175-261, P217L).
T1 sequence: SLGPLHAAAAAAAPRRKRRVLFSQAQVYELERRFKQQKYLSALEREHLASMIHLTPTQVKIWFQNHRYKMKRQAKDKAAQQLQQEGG

Assay [2] has as its target T2, NKX2-4 (Homo sapiens, UniProt Q9H2Z4 175-261, T231S).
T2 sequence: T1 sequence with L43P, T57S

Assay [3] concerns the target HOXC10 (Homo sapiens, UniProt Q9NYD6 254-340).
The target in assay [4] is T3, NKX2-4 (Homo sapiens, UniProt Q9H2Z4 175-261).
T3 sequence: T1 sequence with L43P

For assay [5], the target named is HOXC10 (Homo sapiens, UniProt Q9NYD6 254-340, K271E).
The target of assay [6] is T4, NKX2-4 (Homo sapiens, UniProt Q9H2Z4 175-261, R246Q).
T4 sequence: T1 sequence with L43P, R72Q

Assay [7] deals with T5, NKX2-6 (Homo sapiens, UniProt A6NCS4 118-204, R150C).
T5 sequence: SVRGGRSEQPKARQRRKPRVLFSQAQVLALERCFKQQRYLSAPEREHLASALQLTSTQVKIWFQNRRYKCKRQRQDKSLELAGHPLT

For assay [8], the target named is T6, NKX2-6 (Homo sapiens, UniProt A6NCS4 118-204).
T6 sequence: T5 sequence with C33R

Assay [9] deals with T7, NKX2-6 (Homo sapiens, UniProt A6NCS4 118-204, F151L).
T7 sequence: T5 sequence with C33R, F34L

Assay [10] has as its target ALX4 (Homo sapiens, UniProt Q9H161 200-286).
For assay [11], the target named is ALX4 (Homo sapiens, UniProt Q9H161 200-286, Q225E).
Assay [12] concerns the target MSX2 (Homo sapiens, UniProt P35548 130-214, R199I).
The target of assay [13] is ALX1 (Homo sapiens, UniProt Q15699 118-204, L144V).
The target of assay [14] is ALX1 (Homo sapiens, UniProt Q15699 118-204, L144R).
The target of assay [15] is MSX2 (Homo sapiens, UniProt P35548 130-214).
For assay [16], the target named is MSX2 (Homo sapiens, UniProt P35548 130-214, F161Y).
The target in assay [17] is ALX1 (Homo sapiens, UniProt Q15699 118-204).
ALX1 (Homo sapiens, UniProt Q15699 118-204), sequence (Q15699 118-204): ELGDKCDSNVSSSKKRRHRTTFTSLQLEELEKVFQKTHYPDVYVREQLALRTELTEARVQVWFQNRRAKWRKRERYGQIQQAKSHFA

HOXC10 (Homo sapiens, UniProt Q9NYD6 254-340, K271E), sequence (Q9NYD6 254-340 K271E): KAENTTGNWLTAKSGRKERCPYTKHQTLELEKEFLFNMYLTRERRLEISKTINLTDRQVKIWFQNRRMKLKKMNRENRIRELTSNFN
ALX4 (Homo sapiens, UniProt Q9H161 200-286, Q225E), sequence (Q9H161 200-286 Q225E): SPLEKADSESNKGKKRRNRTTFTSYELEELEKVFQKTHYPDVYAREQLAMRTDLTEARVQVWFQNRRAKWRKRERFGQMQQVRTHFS
MSX2 (Homo sapiens, UniProt P35548 130-214, F161Y), sequence (P35548 130-214 F161Y): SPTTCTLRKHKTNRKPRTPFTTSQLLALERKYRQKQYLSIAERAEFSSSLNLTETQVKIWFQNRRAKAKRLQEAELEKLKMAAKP
ALX4 (Homo sapiens, UniProt Q9H161 200-286), sequence (Q9H161 200-286): as the sequence (Q9H161 200-286 Q225E) above, with E26Q counted along it
MSX2 (Homo sapiens, UniProt P35548 130-214), sequence (P35548 130-214): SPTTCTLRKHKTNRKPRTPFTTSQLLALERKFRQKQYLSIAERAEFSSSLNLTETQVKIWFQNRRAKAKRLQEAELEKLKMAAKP
ALX1 (Homo sapiens, UniProt Q15699 118-204, L144R), sequence (Q15699 118-204 L144R): as the sequence (Q15699 118-204) above, with L27R counted along it
HOXC10 (Homo sapiens, UniProt Q9NYD6 254-340), sequence (Q9NYD6 254-340): as the sequence (Q9NYD6 254-340 K271E) above, with E18K counted along it
ALX1 (Homo sapiens, UniProt Q15699 118-204, L144V), sequence (Q15699 118-204 L144V): as the sequence (Q15699 118-204) above, with L27V counted along it
MSX2 (Homo sapiens, UniProt P35548 130-214, R199I), sequence (P35548 130-214 R199I): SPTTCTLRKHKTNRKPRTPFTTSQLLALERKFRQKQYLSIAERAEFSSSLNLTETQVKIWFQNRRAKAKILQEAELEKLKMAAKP

For the sequence AGCCTCAG, the binding signal in the assay with NKX2-4 [1] was 9.76 upbm affinity estimate (log intensity, higher = more binding, comparable within an allelic series); in the assay with NKX2-4 [2] it was 9.76 upbm affinity estimate (log intensity, higher = more binding, comparable within an allelic series); in the assay with HOXC10 [3], 10.1 upbm affinity estimate (log intensity, higher = more binding, comparable within an allelic series); in the assay with NKX2-4 [4], 9.79 upbm affinity estimate (log intensity, higher = more binding, comparable within an allelic series); with HOXC10 [5], 10.1 upbm affinity estimate (log intensity, higher = more binding, comparable within an allelic series); in the assay with NKX2-4 [6], 9.76 upbm affinity estimate (log intensity, higher = more binding, comparable within an allelic series).

For the sequence CCCAAACG, the binding signal was 9.71 upbm affinity estimate (log intensity, higher = more binding, comparable within an allelic series) with NKX2-4 [1]; 9.8 upbm affinity estimate (log intensity, higher = more binding, comparable within an allelic series) with NKX2-4 [2]; 9.76 upbm affinity estimate (log intensity, higher = more binding, comparable within an allelic series) with NKX2-4 [4]; 9.88 upbm affinity estimate (log intensity, higher = more binding, comparable within an allelic series) with NKX2-4 [6].

CACGCCGC: the binding signal in the assay with NKX2-4 [1] is 9.39 upbm affinity estimate (log intensity, higher = more binding, comparable within an allelic series); with NKX2-4 [2], 9.34 upbm affinity estimate (log intensity, higher = more binding, comparable within an allelic series); with NKX2-4 [4] it was 9.42 upbm affinity estimate (log intensity, higher = more binding, comparable within an allelic series); with NKX2-6 [7] it was 9.39 upbm affinity estimate (log intensity, higher = more binding, comparable within an allelic series); in the assay with NKX2-6 [8] it was 9.52 upbm affinity estimate (log intensity, higher = more binding, comparable within an allelic series); with NKX2-4 [6], 9.48 upbm affinity estimate (log intensity, higher = more binding, comparable within an allelic series). Also, in the assay with NKX2-6 [9], the binding signal is 9.29 upbm affinity estimate (log intensity, higher = more binding, comparable within an allelic series).

Turning to CGTCCCGA, the binding signal with NKX2-4 [1] is 9.52 upbm affinity estimate (log intensity, higher = more binding, comparable within an allelic series); in the assay with NKX2-4 [2] it was 9.51 upbm affinity estimate (log intensity, higher = more binding, comparable within an allelic series); with ALX4 [10] it was 8.27 upbm affinity estimate (log intensity, higher = more binding, comparable within an allelic series); with NKX2-4 [4], 9.43 upbm affinity estimate (log intensity, higher = more binding, comparable within an allelic series); with ALX4 [11] it was 8.37 upbm affinity estimate (log intensity, higher = more binding, comparable within an allelic series); with NKX2-4 [6], 9.52 upbm affinity estimate (log intensity, higher = more binding, comparable within an allelic series).

In the case of ATTTAGTG, the binding signal is 11.4 upbm affinity estimate (log intensity, higher = more binding, comparable within an allelic series) with NKX2-4 [1]; 11.6 upbm affinity estimate (log intensity, higher = more binding, comparable within an allelic series) in the assay with NKX2-4 [2]; 11.4 upbm affinity estimate (log intensity, higher = more binding, comparable within an allelic series) with NKX2-4 [4]; 11.5 upbm affinity estimate (log intensity, higher = more binding, comparable within an allelic series) with NKX2-4 [6].

For the sequence ACCCCTGG, the binding signal is 9.8 upbm affinity estimate (log intensity, higher = more binding, comparable within an allelic series) in the assay with NKX2-4 [1]; 9.68 upbm affinity estimate (log intensity, higher = more binding, comparable within an allelic series) with NKX2-4 [2]; 9.75 upbm affinity estimate (log intensity, higher = more binding, comparable within an allelic series) in the assay with NKX2-4 [4]; 9.54 upbm affinity estimate (log intensity, higher = more binding, comparable within an allelic series) with MSX2 [12]; 6.31 upbm affinity estimate (log intensity, higher = more binding, comparable within an allelic series) in the assay with ALX1 [13]; 6.38 upbm affinity estimate (log intensity, higher = more binding, comparable within an allelic series) with ALX1 [14]. Also, the binding signal in the assay with MSX2 [15] was 9.55 upbm affinity estimate (log intensity, higher = more binding, comparable within an allelic series); with NKX2-4 [6] it was 9.71 upbm affinity estimate (log intensity, higher = more binding, comparable within an allelic series); in the assay with MSX2 [16], 9.58 upbm affinity estimate (log intensity, higher = more binding, comparable within an allelic series); with ALX1 [17] it was 6.28 upbm affinity estimate (log intensity, higher = more binding, comparable within an allelic series).

Turning to CTACTTCA, the binding signal in the assay with NKX2-4 [1] is 12.4 upbm affinity estimate (log intensity, higher = more binding, comparable within an allelic series); with NKX2-4 [2], 12.6 upbm affinity estimate (log intensity, higher = more binding, comparable within an allelic series); in the assay with NKX2-4 [4], 12.2 upbm affinity estimate (log intensity, higher = more binding, comparable within an allelic series); with NKX2-4 [6], 12.8 upbm affinity estimate (log intensity, higher = more binding, comparable within an allelic series).

In the case of GATGAGGA, the binding signal with NKX2-4 [1] was 11.4 upbm affinity estimate (log intensity, higher = more binding, comparable within an allelic series); with NKX2-4 [2] it was 11.6 upbm affinity estimate (log intensity, higher = more binding, comparable within an allelic series); in the assay with NKX2-4 [4] it was 11.3 upbm affinity estimate (log intensity, higher = more binding, comparable within an allelic series).

For the sequence CCGGTAAC, the binding signal in the assay with NKX2-4 [1] is 9.94 upbm affinity estimate (log intensity, higher = more binding, comparable within an allelic series); with NKX2-4 [2] it was 9.84 upbm affinity estimate (log intensity, higher = more binding, comparable within an allelic series); with NKX2-4 [4], 9.9 upbm affinity estimate (log intensity, higher = more binding, comparable within an allelic series); in the assay with NKX2-4 [6], 9.93 upbm affinity estimate (log intensity, higher = more binding, comparable within an allelic series).

Turning to ACCTGCAG, the binding signal was 9.74 upbm affinity estimate (log intensity, higher = more binding, comparable within an allelic series) in the assay with NKX2-4 [1]; 9.82 upbm affinity estimate (log intensity, higher = more binding, comparable within an allelic series) with NKX2-4 [2]; 9.68 upbm affinity estimate (log intensity, higher = more binding, comparable within an allelic series) with NKX2-4 [4]; 9.76 upbm affinity estimate (log intensity, higher = more binding, comparable within an allelic series) with NKX2-4 [6].

For the sequence ATCGTGCC, the binding signal is 9.86 upbm affinity estimate (log intensity, higher = more binding, comparable within an allelic series) with NKX2-4 [1]; 9.92 upbm affinity estimate (log intensity, higher = more binding, comparable within an allelic series) with NKX2-4 [2]; 9.97 upbm affinity estimate (log intensity, higher = more binding, comparable within an allelic series) with NKX2-4 [4]; 9.95 upbm affinity estimate (log intensity, higher = more binding, comparable within an allelic series) in the assay with NKX2-4 [6].

As to CCGCTAGG, the binding signal is 9.61 upbm affinity estimate (log intensity, higher = more binding, comparable within an allelic series) with NKX2-4 [1]; 9.55 upbm affinity estimate (log intensity, higher = more binding, comparable within an allelic series) in the assay with NKX2-4 [2]; 9.61 upbm affinity estimate (log intensity, higher = more binding, comparable within an allelic series) with NKX2-4 [4]; 9.6 upbm affinity estimate (log intensity, higher = more binding, comparable within an allelic series) with NKX2-4 [6].

In the case of CCCTGCAG, the binding signal is 9.9 upbm affinity estimate (log intensity, higher = more binding, comparable within an allelic series) in the assay with NKX2-4 [1]; 9.92 upbm affinity estimate (log intensity, higher = more binding, comparable within an allelic series) in the assay with NKX2-4 [2]; 9.89 upbm affinity estimate (log intensity, higher = more binding, comparable within an allelic series) with NKX2-4 [4]; 9.93 upbm affinity estimate (log intensity, higher = more binding, comparable within an allelic series) with NKX2-4 [6].

Take GTACTCGA: the binding signal with NKX2-4 [1] was 12.4 upbm affinity estimate (log intensity, higher = more binding, comparable within an allelic series); with NKX2-4 [2], 12.9 upbm affinity estimate (log intensity, higher = more binding, comparable within an allelic series); with NKX2-4 [4], 12.3 upbm affinity estimate (log intensity, higher = more binding, comparable within an allelic series); with NKX2-4 [6] it was 12.9 upbm affinity estimate (log intensity, higher = more binding, comparable within an allelic series).

CGTTGTCC: the binding signal is 9.74 upbm affinity estimate (log intensity, higher = more binding, comparable within an allelic series) with NKX2-4 [1]; 9.8 upbm affinity estimate (log intensity, higher = more binding, comparable within an allelic series) in the assay with NKX2-4 [2]; 9.79 upbm affinity estimate (log intensity, higher = more binding, comparable within an allelic series) with NKX2-4 [4]; 9.81 upbm affinity estimate (log intensity, higher = more binding, comparable within an allelic series) with NKX2-4 [6].

With AAAATGCG, the binding signal in the assay with NKX2-4 [1] was 9.82 upbm affinity estimate (log intensity, higher = more binding, comparable within an allelic series); in the assay with NKX2-4 [2], 9.83 upbm affinity estimate (log intensity, higher = more binding, comparable within an allelic series); in the assay with NKX2-4 [4], 9.74 upbm affinity estimate (log intensity, higher = more binding, comparable within an allelic series); in the assay with NKX2-4 [6], 9.92 upbm affinity estimate (log intensity, higher = more binding, comparable within an allelic series).

As to AAACCCCC, the binding signal with NKX2-4 [1] is 9.69 upbm affinity estimate (log intensity, higher = more binding, comparable within an allelic series); in the assay with NKX2-4 [2], 9.77 upbm affinity estimate (log intensity, higher = more binding, comparable within an allelic series); with NKX2-4 [4], 9.71 upbm affinity estimate (log intensity, higher = more binding, comparable within an allelic series); in the assay with NKX2-4 [6], 9.65 upbm affinity estimate (log intensity, higher = more binding, comparable within an allelic series).

These data come from paper PMC11006913.
